Results from PubChem BioAssay AID1159580 (chemical genetic matrix, 2015).
About 2,000 (36%) of roughly 5,500 compounds were called active. Roughly 18% stayed inconclusive and do not appear here. Rule as the data show it: active = normalized growth mostly below about 0.91 (no sharp cut-off); inconclusive = no clear call, values can overlap the other calls; inactive = mostly above about 0.92. The list shows a part of the results.

Test: chemical genetic growth profiling, strain panel (AID 1159580);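 also: tested at 20 µM; growth read once vehicle control cultures reached saturation at 30 °C; 1 = growth at the plate median or of vehicle wells; lower values mean less growth of the strain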
Details: growth OD
[1] = S. cerevisiae deletion strains, locus YDL101C, strain DUN1, hits give low values
[2] = S. cerevisiae deletion strains, locus YHR030C, strain SLT2, hits give low values

Measured: normalized growth

CC(C)Sc1c(Cl)cccc1NC(=O)Nc1cccc(C(F)(F)F)c1
active: [2] 0.773
inactive: S. cerevisiae deletion strains, locus YAR019C, strain CDC15, hits give low values 0.981 | S. cerevisiae deletion strains, locus YBL105C, strain PKC1, hits give low values 0.977 | S. cerevisiae deletion strains, locus YBR135W, strain CKS1, hits give low values 0.972 | S. cerevisiae deletion strains, locus YBR136W, strain MEC1, hits give low values 0.978 | S. cerevisiae deletion strains, locus YBR160W, strain CDC28, hits give low values 0.981 | S. cerevisiae deletion strains, locus YDL017W, strain CDC7, hits give low values 0.984 | S. cerevisiae deletion strains, locus YDL028C, strain MPS1, hits give low values 0.979 | [1] 0.98 | S. cerevisiae deletion strains, locus YDL108W, strain KIN28, hits give low values 0.972 | S. cerevisiae deletion strains, locus YDL132W, strain cdc53, hits give low values 0.975 | S. cerevisiae deletion strains, locus YDL214C, strain PRR2, hits give low values 0.927 | S. cerevisiae deletion strains, locus YDR052C, strain DBF4, hits give low values 0.979 | S. cerevisiae deletion strains, locus YDR054C, strain cdc34, hits give low values 0.97 | S. cerevisiae deletion strains, locus YDR226W, strain ADK1, hits give low values 0.965 | S. cerevisiae deletion strains, locus YDR477W, strain SNF1, hits give low values 0.916 | S. cerevisiae deletion strains, locus YER123W, strain YCK3, hits give low values 0.888 | S. cerevisiae deletion strains, locus YER133W, strain GLC7, hits give low values 0.945 | S. cerevisiae deletion strains, locus YFL009W, strain cdc4, hits give low values 0.99 | S. cerevisiae deletion strains, locus YFL029C, strain CAK1, hits give low values 0.976 | S. cerevisiae deletion strains, locus YFR003C, strain YPI1, hits give low values 0.974 | S. cerevisiae deletion strains, locus YFR019W, strain FAB1, hits give low values 0.918 | S. cerevisiae deletion strains, locus YFR028C, strain CDC14, hits give low values 0.974 | S. cerevisiae deletion strains, locus YGR040W, strain KSS1, hits give low values 0.908 | S. cerevisiae deletion strains, locus YGR052W, strain FMP48, hits give low values 1.04 | S. cerevisiae deletion strains, locus YGR092W, strain DBF2, hits give low values 0.94 | S. cerevisiae deletion strains, locus YHR079C, strain IRE1, hits give low values 0.953 | S. cerevisiae deletion strains, locus YHR082C, strain KSP1, hits give low values 0.96 | S. cerevisiae deletion strains, locus YHR205W, strain SCH9, hits give low values 0.891 | S. cerevisiae deletion strains, locus YIL147C, strain SLN1, hits give low values 0.979 | S. cerevisiae deletion strains, locus YJL095W, strain BCK1, hits give low values 0.887 | S. cerevisiae deletion strains, locus YJL128C, strain PBS2, hits give low values 0.956 | S. cerevisiae deletion strains, locus YJL157C, strain FAR1, hits give low values 0.946 | S. cerevisiae deletion strains, locus YJR016C, strain ILV3, hits give low values 0.984 | S. cerevisiae deletion strains, locus YJR066W, strain TOR1 (second series), hits give low values 0.943 | S. cerevisiae deletion strains, locus YJR066W, strain TOR1, hits give low values 0.912 | S. cerevisiae deletion strains, locus YKL048C, strain ELM1, hits give low values 0.946 | S. cerevisiae deletion strains, locus YKL067W, strain YNK1, hits give low values 0.914 | S. cerevisiae deletion strains, locus YKL101W, strain HSL1, hits give low values 0.937 | S. cerevisiae deletion strains, locus YKL193C, strain SDS22, hits give low values 0.975 | S. cerevisiae deletion strains, locus YKL203C, strain TOR2, hits give low values 0.947 | S. cerevisiae deletion strains, locus YLR113W, strain HOG1, hits give low values 0.908 | S. cerevisiae deletion strains, locus YLR133W, strain CKI1, hits give low values 0.922 | S. cerevisiae deletion strains, locus YLR403W, strain SFP1, hits give low values 0.953 | S. cerevisiae deletion strains, locus YML070W, strain DAK1, hits give low values 0.929 | S. cerevisiae deletion strains, locus YMR001C, strain CDC5, hits give low values 0.977 | S. cerevisiae deletion strains, locus YMR205C, strain PFK2 (second series), hits give low values 0.936 | S. cerevisiae deletion strains, locus YMR277W, strain FCP1, hits give low values 0.973 | S. cerevisiae deletion strains, locus YNL006W, strain LST8, hits give low values 0.98 | S. cerevisiae deletion strains, locus YNL020C, strain ARK1, hits give low values 0.926 | S. cerevisiae deletion strains, locus YNL161W, strain CBK1, hits give low values 0.983 | S. cerevisiae deletion strains, locus YNL183C, strain NPR1, hits give low values 0.918 | S. cerevisiae deletion strains, locus YNL207W, strain RIO2, hits give low values 0.982 | S. cerevisiae deletion strains, locus YNL222W, strain SSU72, hits give low values 0.97 | S. cerevisiae deletion strains, locus YNL307C, strain MCK1 (second series), hits give low values 0.876 | S. cerevisiae deletion strains, locus YOL078W, strain AVO1, hits give low values 0.966 | S. cerevisiae deletion strains, locus YOL136C, strain PFK27, hits give low values 0.93 | S. cerevisiae deletion strains, locus YOR061W, strain CKA2, hits give low values 0.957 | S. cerevisiae deletion strains, locus YOR119C, strain RIO1, hits give low values 0.995 | S. cerevisiae deletion strains, locus YOR231W, strain MKK1, hits give low values 0.946 | S. cerevisiae deletion strains, locus YOR329C, strain SCD5, hits give low values 0.98 | S. cerevisiae deletion strains, locus YPL031C, strain PHO85, hits give low values 0.905 | S. cerevisiae deletion strains, locus YPL153C, strain RAD53, hits give low values 0.911 | S. cerevisiae deletion strains, locus YPL204W, strain HRR25, hits give low values 0.896 | S. cerevisiae deletion strains, locus YPL209C, strain IPL1, hits give low values 0.976 | S. cerevisiae deletion strains, locus YPL256C, strain CLN2, hits give low values 0.861 | S. cerevisiae deletion strains, locus YPR025C, strain CCL1, hits give low values 0.979 | S. cerevisiae deletion strains, locus YPR106W, strain ISR1, hits give low values 0.976 | S. cerevisiae deletion strains, locus YPR111W, strain DBF20, hits give low values 0.974 | S. cerevisiae deletion strains, strain NNK1, hits give low values 0.97 | S. cerevisiae deletion strains, strain TSCII, hits give low values 0.992

Cc1cc(NC(=O)Nc2cccc(C(F)(F)F)c2)n(C)n1
inactive: S. cerevisiae deletion strains, locus YAL013W, strain DEP1, hits give low values 1 | S. cerevisiae deletion strains, locus YBR229C, strain ROT2, hits give low values 0.997 | S. cerevisiae deletion strains, locus YCL061C, strain MRC1, hits give low values 1.01 | [1] 0.983 | S. cerevisiae deletion strains, locus YDR150W, strain NUM1, hits give low values 0.998 | S. cerevisiae deletion strains, locus YEL061C, strain CIN8, hits give low values 1.01 | S. cerevisiae deletion strains, locus YGR078C, strain PAC10, hits give low values 1.01 | [2] 1.08 | S. cerevisiae deletion strains, locus YHR087W, strain rtc3, hits give low values 0.989 | S. cerevisiae deletion strains, locus YJR043C, strain POL32, hits give low values 0.998 | S. cerevisiae deletion strains, locus YJR075W, strain HOC1, hits give low values 0.992 | S. cerevisiae deletion strains, locus YLR039C, strain RIC1, hits give low values 1.02 | S. cerevisiae deletion strains, locus YLR058C, strain SHM2 (second series), hits give low values 1.01 | S. cerevisiae deletion strains, locus YLR085C, strain ARP6, hits give low values 0.986 | S. cerevisiae deletion strains, locus YLR262C, strain YPT6, hits give low values 1.09 | S. cerevisiae deletion strains, locus YML094W, strain GIM5, hits give low values 0.987 | S. cerevisiae deletion strains, locus YMR219W, strain ESC1, hits give low values 1 | S. cerevisiae deletion strains, locus YMR263W, strain SAP30, hits give low values 1.01 | S. cerevisiae deletion strains, locus YNL153C, strain GIM3, hits give low values 0.998 | S. cerevisiae deletion strains, locus YNL298W, strain CLA4 (second series), hits give low values 0.991 | S. cerevisiae deletion strains, locus YNL322C, strain KRE1, hits give low values 1.01 | S. cerevisiae deletion strains, locus YNR030W, strain Alg12, hits give low values 1 | S. cerevisiae deletion strains, locus YOL006C, strain TOP1, hits give low values 1 | S. cerevisiae deletion strains, locus YPL055C, strain LGE1, hits give low values 0.989 | S. cerevisiae deletion strains, locus YPL241C, strain CIN2, hits give low values 0.981 | S. cerevisiae deletion strains, locus YPR135W, strain CTF4, hits give low values 1.08 | S. cerevisiae strains, strain wild type, hits give low values 0.986
